# Screening data from PubChem BioAssay.
# Sampled rows, rich in hits. Any-hit rate of the full collection: about 3.2%.
# PMP22 txn prim – modulates PMP22 transcription in S16 Schwann cells; 43,000 compounds, 2% hits; Potency, µM (top dose mostly 57.5 µM), for inactives: at the top dose activity change, negative = inhibition, most hits filed as inhibitors; AID 1508649; S16 Pmp22-F2sN Schwann cells, FLuc/NLuc coincidence luminescence, 24 h; active means clear falling dose curves in both reporters; inconclusive means both reporters move, but less clearly or upward; inactive means either reporter flat; the % is the NLuc reporter signal; further: potency means the concentration at half of the fitted maximal effect; on the % scale 0 is the no-effect control and ±100 the full control effect
#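 Transcriptional readout in edited S16(c9) cells: two luciferases reported from the Pmp22 locus, measured in turn after 24 h compound incubation.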
# S16 viability – toxic to S16 Pmp22-F2sN Schwann cells | 43,000 compounds, 0.48% hits | Potency, µM (titrated, usually from 57.5 µM), for the others: top-dose activity change, negative = cytotoxicity, most hits filed as cytotoxic | S16 Pmp22-F2sN Schwann cells viability, CellTiter-Glo, 24 h; further: potency means the concentration at half of the fitted maximal effect; on the % scale 0 is the no-effect control and ±100 the full control effect; nearly all actives have a fitted effect of over 65% in size
#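 Rat S16 Schwann reporter line, 24 h treatment with library compounds delivered at 23 nL per well. Cell viability by CellTiter-Glo luminescence.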
# mTORC1 inh – inhibitors of mTORC1 signaling in Tsc2-/- p53-/- MEF cells; Tsc2-/- p53-/- MEF, phospho-rpS6 immunofluorescence/PI, 24 h; 44,000 compounds, 0.78% hits; AID 493208; Potency, µM (series often up to 38.3 µM), inactives show at the highest dose activity change, negative = inhibition, actives largely listed as inhibitors;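 further: potency means the concentration at half of the fitted maximal effect; plate controls were DMSO for no effect and rapamycin for full effect; nearly all actives have a fitted effect of over 50% in size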
#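 Tsc2-/-, p53-/- MEFs (empty-vector stable line) in DMEM + 10% FBS were treated with compounds 24 h at 37 degree Celsius, fixed, and immunostained for phospho-rpS6 (Alexa-488) with propidium iodide counterstain. Laser-scanning cytometry gave % positive cells, normalized against 7.5 nM rapamycin and DMSO.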
# p53null 39C tox – p53 null cell cytotoxicity, nonpermissive temperature. H1299 p53-null (neo) cells, 39C, ATPlite viability, 24 h. Potency, µM (series often up to 46.1 µM), for the others: top-dose activity, negative = cell killing, actives largely listed as cytotoxic. 55,000 compounds, 0.97% hits. AID 904;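 further: potency means the concentration at half of the fitted maximal effect; 0% = DMSO only and -100% = full killing by 100 µM tamoxifen; nearly all actives have a fitted effect of over 50% in size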
#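 ATP-luminescence viability readout (ATPlite, 20 min RT) after 24 hr compound treatment at 39C of H1299-neo or H1299-p53A138V cells; titration up to 46 uM; normalized to DMSO and 100 uM tamoxifen; Hill-fit AC50.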
# p53null 32C kill – selectivity test: cytotoxicity in p53 null cells, permissive temperature. H1299-neo p53 null cells, ATP luminescence, 24 h, 32C. Potency, µM (series often up to 46.1 µM), for the others: top-dose activity change, negative = cytotoxicity, most hits filed as cytotoxic. 55,000 compounds, 0.62% hits. AID 903;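 further: potency means the concentration at half of the fitted maximal effect; 0% = DMSO only and -100% = full killing by 100 µM tamoxifen; nearly all actives have a fitted effect of over 55% in size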
#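 Luminescent ATP readout gave cell viability of p53-null H1299-neo cells after a 24 h compound exposure at the permissive 32C. Titrations ran up to 46 uM, and AC50s were fitted with the standard Hill equation.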
# NLuc saturating – counter-screen for PMP22 expression modulators: NanoLuc inhibition, saturating substrate. shares compounds with PMP22 txn prim. Secreted NLuc enzyme (filtered S16 cell medium), Nano-Glo luminescence. Potency, µM (titrated, usually from 57.5 µM), for inactives: top-dose activity change, negative = inhibition, usual class: inhibitors. 690 compounds, 4% hits. AID 1508638; further: potency means the concentration at half of the fitted maximal effect; on the % scale 0 is the no-effect control and ±100 the full control effect
# NLuc Km ctr – counter-screen for PMP22 expression modulators: NanoLuc inhibition at Km; Potency, µM (doses to about 57.5 µM), for the others: at the highest dose activity change, negative = inhibition, usual class: inhibitors; shares compounds with PMP22 txn prim; AID 1508639; 690 compounds, 5% hits; secreted NLuc enzyme, coelenterazine luminescence, Km conditions; further: potency means the concentration at half of the fitted maximal effect; on the % scale 0 is the no-effect control and ±100 the full control effect
# FLuc counter – counter-screen for PMP22 expression modulators: firefly luciferase inhibition. shares compounds with PMP22 txn prim. purified P. pyralis FLuc, luminescence, 10 min. Potency, µM (titrated, usually from 57.5 µM), without a hit: at the highest dose activity, negative = inhibition, most hits filed as inhibitors. 690 tested, under 10 active. AID 1508640; further: % of control where 0% means no effect
# Target sequence (P08659 whole entry, looked up): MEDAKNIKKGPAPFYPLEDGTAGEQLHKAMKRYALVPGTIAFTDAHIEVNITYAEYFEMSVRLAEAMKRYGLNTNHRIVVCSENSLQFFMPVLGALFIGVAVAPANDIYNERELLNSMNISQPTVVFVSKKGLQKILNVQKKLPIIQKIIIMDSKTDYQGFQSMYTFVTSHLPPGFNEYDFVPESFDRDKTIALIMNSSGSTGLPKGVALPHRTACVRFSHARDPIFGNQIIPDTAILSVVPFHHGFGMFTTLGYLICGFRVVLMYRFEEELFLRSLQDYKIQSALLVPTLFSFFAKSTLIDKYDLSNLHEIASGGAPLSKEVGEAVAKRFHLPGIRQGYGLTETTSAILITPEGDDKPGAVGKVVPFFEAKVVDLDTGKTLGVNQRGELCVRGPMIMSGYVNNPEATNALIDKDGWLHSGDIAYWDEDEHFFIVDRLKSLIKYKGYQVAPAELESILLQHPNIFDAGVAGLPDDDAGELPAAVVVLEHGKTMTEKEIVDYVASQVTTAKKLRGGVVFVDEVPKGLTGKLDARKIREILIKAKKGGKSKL
# S16 viab conf – confirmation of cytotoxicity in S16 Pmp22-F2sN Schwann cells (luciferase reporters placed in the Pmp22 gene). shares compounds with PMP22 txn prim. 690 compounds, 7% hits. Potency, µM (highest dose often 57.5 µM), for the others: at the top dose activity change, negative = viability loss, actives largely listed as cytotoxic. S16 Schwann cells viability, CellTiter-Glo ATP luminescence, 24 h; further: potency means the concentration at half of the fitted maximal effect; on the % scale 0 is the no-effect control and ±100 the full control effect
# PMP22 txn conf – PMP22 transcription modulation, confirmatory. shares compounds with PMP22 txn prim. S16 Schwann cells Pmp22-F2sN, dual luciferase, 24 h. Potency, µM (doses to about 57.5 µM), for inactives: at the highest dose activity change, negative = inhibition, usual class: inhibitors. 690 compounds, 22% hits. AID 1508646; active means clear falling dose curves in both reporters; inconclusive means both reporters move, but less clearly or upward; inactive means either reporter flat; the % is the FLuc reporter signal; further: potency means the concentration at half of the fitted maximal effect
# PMP22 HiBiT cnf – rat PMP22 protein level modulation, confirmatory; shares compounds with PMP22 txn prim; S16 Schwann cells Pmp22-HiBiT, luminescence, 48 h; Potency, µM (top dose mostly 27.9 µM), without a hit: top-dose activity change, negative = inhibition, actives largely listed as inhibitors; 95 tested, under 10 active; AID 1508647
# Target sequence (P25094 whole entry, looked up): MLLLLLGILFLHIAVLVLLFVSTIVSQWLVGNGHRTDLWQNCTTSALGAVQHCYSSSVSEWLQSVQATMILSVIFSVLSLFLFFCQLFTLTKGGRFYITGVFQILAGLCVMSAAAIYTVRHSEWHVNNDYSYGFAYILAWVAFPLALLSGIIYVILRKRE
# * hit, by the source's call; ? = inconclusive; · = no result shown. Unless noted, the call rests on the fitted dose curve; in most records, active means well fitted curve in the direction sought with a large enough effect; inconclusive means small, poorly fitted or top-dose-only effect, or another doubt; inactive means no such curve, though single readings can be large; an effect the other way counts as inactive or inconclusive.
SMILES,PMP22 txn prim,S16 viability,mTORC1 inh,p53null 39C tox,p53null 32C kill,NLuc saturating,NLuc Km ctr,FLuc counter,S16 viab conf,PMP22 txn conf,others
COc1ccc(Cl)cc1NC(=O)C1CCN(c2nnc(C)c3c(C)n(-c4ccccc4)nc23)CC1,?,-4%,-1%,-6%,15%,·,·,·,·,·,
COc1ccccc1CNC(=O)CSc1nnc(C)c2c(C)n(-c3ccccc3)nc12,15µM*,?,0%,7%,9%,?,4%,-3%,-1%,?,PMP22 HiBiT cnf=?
Cc1ccc(C)c(CN2C(=O)c3ccccc3S(=O)(=O)c3ccc(C(=O)NCCCN4CCCC(C)C4)cc32)c1 (stereo unspecified),?,?,?,?,-1%,·,·,·,·,·,
COc1nnc(-c2ccc(N3CCCCC3)c(NC(=O)c3ccc(Cl)cc3)c2)c2ccccc12,15µM*,3%,0%,-16%,-5%,?,0%,4%,-8%,?,
CCOC(=O)N1CCN(Cc2nc3cc(NC(=O)c4ccc([N+](=O)[O-])cc4)ccc3n2C(C)C)CC1,14µM*,-25%,?,4%,-15%,?,19µM*,-7%,?,?,
Clc1ccc(CCNc2nc3cc(Cl)c(Cl)cc3n3cnnc23)cc1,2%,7%,-2%,-12%,-6%,·,·,·,·,·,
CCN(CC)CCCNC(=O)c1nn(-c2ccc(C)cc2)c(=O)c2c1c1ccccc1n2C,?,?,?,20%,4%,·,·,·,·,·,
COc1ccc(OC)c(NC(=O)Cn2cc(C(=O)c3ccc(Cl)cc3)c(=O)c3cc(OC)ccc32)c1,?,2%,-12%,2%,3%,·,·,·,·,·,
Cc1ccc(C)c(N2CCN(CCCNC(=O)c3ccc4nc(C(C)C)oc4c3)CC2)c1,11µM*,?,-6%,-13%,4%,?,?,4%,?,?,
O=C(Cn1c(=O)n(-c2ccc(Cl)cc2)c(=O)c2c3c(sc21)CCC3)c1ccc(F)cc1,-14%,-3%,-8%,-19%,2%,·,·,·,·,·,
COc1cc(-c2cc3n(C)c(C)c(CCC(=O)NC4CCCCC4)c(=O)n3n2)cc(OC)c1OC,27%,16%,-2%,8%,3%,·,·,·,·,·,
CCC(=O)NC(c1ccccc1OC)c1ccc2cccnc2c1O (stereo unspecified),·,·,·,?,2%,·,·,·,·,·,
CCCCN(CC)CCCNC(=O)c1cc2c(=O)oc3ccc(C)cc3c2s1,?,6%,-2%,10%,3%,·,·,·,·,·,
CCCC(=O)N(c1ccc2oc(C)c(C(C)=O)c2c1)S(=O)(=O)c1ccc(CC)cc1,8.4µM*,?,-13%,-1%,39%,-17%,5%,-8%,-25%,?,
Cc1cccc(Nc2nc3c(S(=O)(=O)c4ccc(Br)cc4)nnn3c3ccsc23)c1C,12µM*,-4%,5%,?,2%,-17%,?,11%,7%,?,
CCN(CC)CCn1c2c(c(SCC(=O)Nc3cccc(C(F)(F)F)c3)nc1=O)CCC2,16µM*,-16%,0%,-4%,-8%,-10%,0%,-1%,-8%,?,
COc1ccccc1Nc1c2c(nc3ccc(NC(=O)c4ccccc4F)cc13)CCCC2,?,?,?,12%,15%,·,·,·,·,·,
Cc1cc(C)c(NC(=O)Cn2c(=O)oc3cc(S(=O)(=O)N4CCCCCC4)ccc32)c(C)c1,?,-13%,-3%,8%,-1%,-16%,2%,2%,-16%,?,
CN1C(=O)c2ccccc2Sc2ccc(NC(=O)COc3ccccc3)cc21,12µM*,-27%,-19%,9%,3%,?,?,0%,-8%,-32%,
COc1ccccc1NC(=O)CSc1nc2nccnc2c(=O)n1CCc1c[nH]c2ccccc12,13µM*,-16%,1%,0%,-3%,?,?,-15%,7%,?,
CC(C)c1ccc(OCC(=O)Nc2cc(-c3nc4ncccc4o3)ccc2Cl)cc1,13µM*,21%,0%,-11%,-2%,-5%,5%,-9%,3%,?,
CC(=O)Nc1cc(NC(C)=O)cc(-c2nc3ccccc3[nH]2)c1,7.3µM*,?,-14%,31%,5%,?,?,-16%,16%,-7%,
Cc1ccc(OCC(=O)NCC2(N3CCN(C)CC3)CCCCC2)cc1C,?,-14%,?,-19%,0%,·,·,·,·,·,
COc1ccc(NC(=O)c2oc3ccccc3c2NC(=O)c2cccc(F)c2)c(OC)c1,?,19%,6%,3%,-7%,·,·,·,·,·,
CCOC(=O)CN1C(=O)C(O)(CC(=O)c2cc(OC)ccc2OC)c2ccccc21 (stereo unspecified),·,·,?,6%,-8%,·,·,·,·,·,
CCc1ccc(C(=O)c2cn(CC(=O)Nc3ccc4c(c3)OCO4)c3ccc(CC)cc3c2=O)cc1,13µM*,-5%,3%,?,-4%,-11%,-6%,5%,?,12µM*,PMP22 HiBiT cnf=?
CC(=O)N1CCc2c(sc3c2c(=O)n(-c2ccc(C)cc2)c(=O)n3CC(=O)Nc2ccccc2)C1,-32%,-4%,-11%,-8%,-14%,·,·,·,·,·,
